GRP78 ERSR act: inducers of ER stress response in human glioma cells | U87-MG GRP78 promoter luciferase reporter, 16 h | Potency, µM, for the others: at the highest dose activation, usual class: activators | 0.02% of 420,000 active | AID 602332; note: potency is the fitted concentration of half-maximal effect; series mostly up to about 76 µM; % of control where 0% means no effect; nearly all actives have a fitted effect of over 35% in size
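ERSR induction read as luciferase luminescence (Bright-Glo, 10 min at room temperature) in stably transfected human U87-MG glioma cells exposed to compounds for 16 h, using GRP78 as sensor.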
TRPML1 ag: human mucolipin-1 channel agonism. activation, % (no concentration beside the values). Q9GZU1. TRPML1-expressing cells, Ca2+ dye fluorescence, FDSS. AID 624414. 0.12% of 410,000 active; in the data active = activation above about 50%; inconclusive = mostly about 30% to 49%; note: 0% is about no effect
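Agonist activity was taken from a 110 s kinetic Ca2+ dye read on the FDSS after pinning compounds onto TRPML1-DL cells. The cells were seeded at 1,500/well with Tet inducer, incubated about 16 h, then dye-loaded at room temperature.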
ALOX12 inh: inhibitors of human 12S-lipoxygenase ALOX12; Potency, µM (top dose mostly 108 µM), for the others: top-dose activity change, negative = inhibition, hits mostly inhibitors; purified 12hLO, xylenol orange hydroperoxide absorbance; P18054; 1.1% of 580,000 active; note: potency is the fitted concentration of half-maximal effect; % is set by controls: 0 for no effect and ±100 for the full control effect
Target sequence (P18054 whole entry, looked up): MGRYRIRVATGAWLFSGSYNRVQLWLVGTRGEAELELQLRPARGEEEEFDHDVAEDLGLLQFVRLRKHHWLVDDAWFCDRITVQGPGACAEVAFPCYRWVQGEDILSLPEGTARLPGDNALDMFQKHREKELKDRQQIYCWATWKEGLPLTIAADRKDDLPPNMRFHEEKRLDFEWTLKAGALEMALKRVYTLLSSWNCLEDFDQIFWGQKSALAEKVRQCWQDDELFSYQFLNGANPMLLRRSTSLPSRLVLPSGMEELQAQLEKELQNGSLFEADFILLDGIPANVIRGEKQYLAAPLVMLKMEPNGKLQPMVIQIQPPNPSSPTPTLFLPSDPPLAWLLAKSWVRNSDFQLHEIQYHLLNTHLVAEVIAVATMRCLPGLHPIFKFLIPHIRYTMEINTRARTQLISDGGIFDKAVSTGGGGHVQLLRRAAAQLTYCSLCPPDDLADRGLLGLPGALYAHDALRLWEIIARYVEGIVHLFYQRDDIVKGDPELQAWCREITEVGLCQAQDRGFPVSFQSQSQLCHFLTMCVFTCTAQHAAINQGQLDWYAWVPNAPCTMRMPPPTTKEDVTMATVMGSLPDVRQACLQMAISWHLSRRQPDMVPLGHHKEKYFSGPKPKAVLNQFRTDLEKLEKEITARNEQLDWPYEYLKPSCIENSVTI
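Purified human 12hLO at 150 nM in 25 mM Hepes, 0.01% Triton X-100, pH 7.0, preincubated 15 min at room temperature with compound. Reaction started with 40 uM arachidonic acid, 30 min at room temperature. Hydroperoxide measured by Fe-xylenol orange, 573/405 nm absorbance ratio.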
Vif-A3G inh: blocks the Vif interaction with human APOBEC3G. HeLa A3G-eYFP + Vif (tagged APOBEC3G with the HIV-1 protein that degrades it), YFP fluorescence, overnight. Potency, µM (highest dose often 46.1 µM), without a hit: top-dose activity, negative = active, most hits filed as inhibitors. 0.076% of 410,000 active. AID 602310; note: potency is the fitted concentration of half-maximal effect; % is set by controls: 0 for no effect and ±100 for the full control effect; nearly all actives have a fitted effect of over 60% in size
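HeLa cells stably expressing Vif and C-terminally eYFP-tagged A3G, seeded overnight at 37 deg C, then exposed to compound by pintool overnight at 37 deg C. Rise in yellow fluorescence (Ex 488/Em 500-530, Acumen) marks blocked Vif-driven A3G degradation.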
TRPML1 inh: human mucolipin-1 channel inhibition | AID 624415 | 0.02% of 390,000 active | activity change, negative = inhibition, % (no concentration beside the values) | TRPML1-inducible cells, Ca2+ dye fluorescence, FDSS; active compounds read low; inhibition of EC80 agonist-evoked calcium signal | Q9GZU1; in the data active = activity change below about -50%; inconclusive = between about -30% and that limit;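 note: stimulus is agonist 54-4 at its EC80 concentration; % is set by controls: 0 for no effect and ±100 for the full control effect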
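Calcium fluorescence in TRPML1-DL cells induced overnight with Tet: a 110 s read after compound pin addition, then a 110 s antagonist read after challenge with 54-4 at 4 uM final (EC80).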
Vif-APOBEC3F blk: blocks the Vif interaction with APOBEC3F | Potency, µM (titrated, usually from 46.1 µM), inactives show at the top dose activity, negative = active | HeLa A3F-eYFP + Vif (tagged APOBEC3F with the HIV-1 protein that degrades it), YFP fluorescence increase | 0.2% of 390,000 active; note: potency is the fitted concentration of half-maximal effect; % of control where 0% means no effect; nearly all actives have a fitted effect of over 65% in size
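HeLa cells stably expressing A3F-eYFP plus Vif, plated and incubated overnight at 37 deg C, then exposed to compounds overnight at 37 deg C. Blocked degradation read as raised yellow fluorescence (Ex 488/Em 500-530).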
The depositor's hits bear a star; ? = inconclusive; · = not tested or not shown; ! = a repeat was not active; [ ] = dose if it differs, or a comment. Only some compounds are listed: those with a hit (about 1.3% of all), similar ones and a draw of the others. Unless noted, calls come from the whole dose curve; as a rule, active = well fitted curve in the direction sought with a large enough effect; inconclusive = small, poorly fitted or top-dose-only effect, or another doubt; inactive = no such curve, though single readings can be large; an effect the other way counts as inactive or inconclusive.

SMILES	GRP78 ERSR act	TRPML1 ag	ALOX12 inh	Vif-A3G inh	TRPML1 inh	Vif-APOBEC3F blk
Fc1ccc(N=c2ssnc2Cl)c(F)c1	0%	0	7.1µM*	2%	-8	-12%
COc1ccc(C(C)=O)cc1COC(=O)C12CC3CC(CC(C3)C1)C2	·	·	40%	·	·	·
Cc1nc(-c2ccc(S(=O)(=O)Nc3c(C)cccc3C)cc2)co1	·	·	17%	·	·	·
CCCCN(CC)c1ccc(NS(=O)(=O)c2ccc3c(c2)CCCC3)cc1C(=O)O	·	·	1.6µM*	·	·	·
Cn1c(=O)[nH]c(=O)c2c1[nH]c(=S)n2CCCc1ccccc1	-4%	0	?	-4%	-8	-2%
CC(C)(C)N/N=C/c1cc(Cl)cc([N+](=O)[O-])c1O	-5%	0	16µM*	0%	7	6%
S=C(Nc1cccc2ccccc12)Nc1cccc2ccccc12	3%	-1	-23%	1%	30	-8%
CC(C)N1CCc2c(sc(NC(=O)c3cc4cc([N+](=O)[O-])ccc4s3)c2C(N)=O)C1	-8%	0	?	8.9µM*	-3	?
CC(=O)N1CCc2c(sc(NC(=O)CSc3ccc(F)cc3)c2-c2nc3ccccc3s2)C1	1%	0	?	-4%	-6	-17%
Cc1ccc(S(=O)(=O)NC(=O)NN2CCCCCC2)cc1	-4%	-1	?	-1%	-2	2%
Cn1nc(C(=O)OCCOc2ccc(Cl)cc2)c2ccccc2c1=O	·	·	-4%	·	·	·
O=C(Nc1c(-c2ccccc2)[nH][nH]c1=O)c1ccc2c(c1)OCO2	·	·	-2%	·	·	·
CCOC(CN=c1nc(N(C)C)ss1)OCC	-9%	0	18µM*	-8%	0	-1%
Cc1ccc(-n2ncc3c(=O)n(-c4ccc5c(c4)OCCO5)c(-c4ccco4)nc32)cc1C	·	·	3%	·	·	·
Cc1noc(-c2ccc(OC3CN(C(=O)CCCc4ccccc4)C3)cc2)n1	·	·	26%	·	·	·
CC1=NN(c2nc(-c3ccc(Cl)cc3)cs2)C(=O)C1	-3%	0	5.6µM*	0%	7	-1%
C(=N\N=C1c2ccccc2-c2ccccc21)/c1ccccc1	·	·	30%	·	·	·
Cc1ccc(CN2CCc3oc(C)c(C(=O)NCCN4CCN(C)CC4)c3C2)cc1	·	·	4%	·	·	·
CC1=NOC(=O)/C1=C/c1ccc(O)c(Br)c1	-3%	-1	?	0%	10	?
COc1ccccc1-n1cnc2cc(C(=O)NC3CC(C)(C)NC(C)(C)C3)ccc2c1=O	·	·	5%	·	·	·
CC(C)n1c(SCC(=O)NCc2cccs2)nnc1-c1ccc2c(c1)OCCCO2	·	·	-5%	·	·	·
Cc1ccc(S(=O)(=O)NC[C@H]2O[C@@H](CO)[C@@H](O)[C@H]2N2CCN(c3ncccn3)CC2)cc1	·	·	16µM*	·	·	·
N#CC1=C(N)OC2=C(C(=O)CC(c3ccccc3)C2)C1c1ccc2c(c1)OCO2 (stereo not drawn)	-7%	1	-20%	-10%	-4	13%
CSc1cccc(NC(=S)NN/C(=N/S(=O)(=O)c2ccccc2)N2CCCC2)c1	·	·	45µM*	·	·	·
COc1ccc2cc(C(C)C(=O)NC3CC3)ccc2c1 (stereo not drawn)	·	·	-9%	·	·	·
SMILES	GRP78 ERSR act	TRPML1 ag	ALOX12 inh	Vif-A3G inh	TRPML1 inh	Vif-APOBEC3F blk
CSC1=NSC2=NC(=O)/C(=C\c3coc4ccccc4c3=O)C(=N)N12	3%	76*	?	?	-10	?
[N-]=C=C1C(=S)NC(=O)[C@H]([n+]2ccccc2)[C@H]1c1ccc(Cl)cc1	-2%	0	10µM*	1%	6	1%
O=C(NCCN1CCC(Cc2ccccc2)CC1)C1CCN(c2nc3cccnc3s2)CC1	·	·	1%	·	·	·
CCCC(=O)NC(c1ccc(C)cc1)c1ccc2cccnc2c1O (stereo not drawn)	-2%	2	·	-25%	28	1%
NNC(=S)Nc1c(F)cc(F)cc1Br	0%	0	?	0%	17	11µM*
COc1cccc2c1C(=O)/C(=C\c1ccc(N(C)C)cc1)C2	0%	62*	·	?	·	·
CCN(Cc1ccccc1)C(=O)Cn1cc(C#N)c2ccccc21	·	·	16%	·	·	·
CC1=CC(C)(C)N(C(=O)CN2C(=O)CCC2=O)c2ccc(C)cc21	-6%	0	-7%	2%	4	-3%
Cc1sc2nc(C3CC3)nc(N3CCN(C(=O)c4ccc(Cl)cc4)CC3)c2c1C	-4%	-1	25µM*	-5%	61	7%
COc1cc(C2CC(=O)N3CN(Cc4ccco4)CSC3=C2C#N)ccc1OCc1ccccc1 (stereo not drawn)	-3%	0	25µM*	1%	1	0%
CC(=O)N(C)/C=C1\Sc2ccccc2C1=O	-8%	-1	35µM*	-1%	15	7%
Cc1cc(Cl)ccc1OCCCc1n[nH]c(=S)n1C	·	·	22µM*	·	·	·
Cc1cc(C)c2c(c1)-c1c(ssc1=S)C(C)(C)N2C(=O)CN1C(=O)c2ccccc2C1=O	-3%	67*	?	0%	?	-23%
COc1cccc(/C=N/Nc2nc(Nc3ccccc3)nc(-n3nc(C)cc3C)n2)c1O	2%	1	0%	-6%	-52*	-3%
COc1ccc(C2CCCCCN2C(=O)Cn2cnc3ccc(F)cc3c2=O)cc1 (stereo not drawn)	·	·	-12%	·	·	·
S=C(NCCc1ccccc1)N/N=C/c1ccccc1Br	·	·	35µM*	·	·	·
Cc1cc(C)cc(C(=O)N(Cc2ccco2)C2CC2)c1	·	·	26%	·	·	·
Cc1nc2ccccc2cc1C(=O)O	-2%	4	7.9µM*!	0%	21	·
O=C(NC(=S)Nc1ccccc1Br)C1CC1	7%	1	-22%	0%	-9	?
CCNCc1ccc(-c2ccccc2)o1	·	·	16µM*!	·	·	·
Cc1cccc(C(=O)NC(=S)Nc2ccccc2C(F)(F)F)c1	-1%	1	16µM*	-4%	32	-6%
Nc1nc(SCc2ccccc2Cl)nc2nc3c(cc12)CCCC3	-2%	0	-1%	?	3	?
Cc1ccc(-c2nnc(SCC(=O)NCc3ccccc3)n2N)cc1	·	·	-3%	·	·	·
CCc1oc2ccccc2c1C(=O)c1cc(Br)c(O)c(Br)c1	-1%	5	45µM*!	-13%	7	-5%
Clc1cccc(N/N=C/C(Br)=C/c2ccccc2)c1	·	·	11µM*	·	·	·
NC(=O)c1c(NC(=O)C2COc3ccccc3O2)sc2c1CCN(Cc1ccccc1)C2 (stereo not drawn)	-3%	1	366%	-14%	2	?
COc1ccc(N2CCN(CC(O)COc3c(OC)cccc3OC)CC2)cc1 (stereo not drawn)	-2%	1	40µM*!	-3%	-18	-3%
